# Assay results published in PubChem BioAssay AID686979 (National Center for Advancing Translational Sciences (NCATS), 2013).
# Screen size: about 420,000 compounds; about 50,000 (12%) were called active. Where a call stands in place of a potency, no number is given. Another 26% or so got no clear call; they are omitted. Calls come from the whole dose curve; as a rule, active = well fitted inhibition curve with a large enough effect; inconclusive = small, poorly fitted or top-dose-only effect; inactive = flat fitted curve, though single readings scatter. The sample as a whole holds a higher share of actives than the screen did.
# Assay: qHTS for Inhibitors of human tyrosyl-DNA phosphodiesterase 1 (TDP1): qHTS in cells in presence of CPT; note: nearly all actives have a fitted effect of over 55% in size
# Settings: chicken DT40 Tdp1-/-;hTDP1 cells + 20 nM CPT, ATP luminescence, 48 h; series mostly up to 46.2 µM
# Summary of the method: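 Chicken DT40 Tdp1-/- cells complemented with human TDP1, 400 cells/well, exposed to compounds plus 20 nM camptothecin for at least 48 h at 37 C; viability read as ATP content by CellTiter-Glo luminescence.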
# Potency is the fitted concentration of half-maximal effect.
row,Structure (SMILES),Potency
1,O=C1C=C(c2cccc(Cl)c2)C[C@@H](c2ccc(F)cc2)C1,inactive
2,COc1ccc(C(=O)NC2=NCCS2)c(OC)c1,inactive
3,CCn1c(=S)[nH]c2cc(S(=O)(=O)N3CCOCC3)ccc21,inactive
4,O=C1CS(=O)CN1c1ccc(Oc2ccccc2)cc1 (stereo unspecified),inactive
5,C/C(=N\NC(=O)c1ccccc1C)c1ccc(N2CCOCC2)cc1,inactive
6,COc1ccc(-c2cc(-c3ccccc3)nc3c2COc2ccc(Cl)cc2-3)cc1,inactive
7,Cc1ccc(S(=O)(=O)N2CCC(Oc3ccc(-n4cnnn4)cc3)CC2)cc1,inactive
8,CC(Oc1ccccc1)C(=O)N[C@@H]1C(=O)N2[C@@H]1SC(C)(C)[C@@H]2C(=O)O (stereo partly specified),inactive
9,O=S1(=O)CC(N2CCN(c3ccccn3)CC2)CN1Cc1ccc(F)cc1 (stereo unspecified),inactive
10,CN1CC(O)c2cc(N=NC(N)=O)c(O)cc21 (stereo unspecified),inactive
11,CCc1ccc(C(=O)N2CCN(S(=O)(=O)c3sc(C(=O)O)c(C)c3C(=O)O)CC2)cc1,inactive
12,CC(C)=C1C2CCC1C1C(=O)N(NC(=O)c3ccco3)C(=O)C21 (stereo unspecified),inactive
13,Cc1c(C(=O)NCCN(C)C)oc2ccc(S(=O)(=O)N3CCCC3)cc12,inactive
14,CC1CCC(NC(=O)C2c3ccccc3C(=O)N2Cc2ccc3c(c2)OCO3)CC1 (stereo unspecified),inactive
15,Cc1ccc(C)c(-c2nnc(NC(=O)CS(=O)(=O)c3ccccc3)o2)c1,11.6 µM (active)
16,Cc1ccc(CC2C(=O)N(c3ccc(F)cc3)C(=O)C2C)cc1 (stereo unspecified),inactive
17,CC(=O)N1C[C@@H](CO)[C@@H](N(C)C(=O)c2ccco2)C[C@H]1c1ccccc1,inactive
18,CC1CCN(C(=O)c2cccc(S(=O)(=O)N3CCCc4ccccc43)c2)CC1,16.4 µM (active)
19,CC1(C)C[C@H]2C3=CCC4[C@@]5(C)CC[C@H](O)[C@](C)(CO)C5CC[C@@]4(C)[C@]3(C)C[C@@H](O)[C@@]2(CO)[C@@H](O)[C@@H]1O (stereo partly specified),inactive
20,CN(C(=O)CSc1nc2ccccc2n1Cc1ccccc1C#N)c1ccccc1,14.6 µM (active)
21,CC(C)Oc1ccc(C(=O)Nc2cc(=O)n(C)c(=O)n2C)cc1,inactive
22,CC1CC(=S)Nc2ccccc2N1Cc1ccccc1 (stereo unspecified),inactive
23,C=CCSc1nnc(NC(=O)c2ccc(NC(C)=O)cc2)s1,inactive
24,Cc1cc(Oc2ccc(Cl)cc2)nc(SCC(=O)c2ccccc2)n1,23.1 µM (active)
25,Cn1c(=NC(=O)c2ccc3c(c2)OCCO3)sc2cc(S(C)(=O)=O)ccc21,inactive
26,O=S(=O)(Oc1ccccc1C(=S)N1CCOCC1)c1ccc(Cl)cc1,16.4 µM (active)
